For 20 compounds, Potency and viability change, negative = cytotoxic results are on record in PubChem BioAssay (Tox21).

Several values for one entry are separate records, joined by “and”; a condition that tells them apart may be missing. Equal entries are not always repeated. Inconclusive results are not listed. Entries that show only a call come without a potency. Values without a mark were called inactive. Activity calls are given as the source filed them. Calls come from the whole dose curve; as a rule, active = well fitted cell-killing curve with a large enough effect in the repeat runs; inconclusive = weak or mixed curves, or effect the other way; inactive = flat fitted curve, though single readings scatter.

A short description of the experiment: cAMP Responsive Elements (CRE) small molecule antagonists, cell-based qHTS assay: qHTS cell viability counter screen (AID 2060913). Note: nearly all actives have a fitted effect of over 40% in size. As to conditions: CRE-bla HEK293T viability, CellTiter-Glo luminescence, 5 h; series mostly up to 92.4 µM. An outline of the steps:
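CRE-bla HEK293T cells were seeded in assay medium with 10% dialyzed FBS, incubated 18 hrs at 37 C, then exposed to compounds plus 0.25 uM final NKH477 for 3 hrs. Viability was read by CellTiter-Glo luminescence after 30 min, in the same wells.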
As to `C=C(C)C(=O)O[C@H]1C[C@@H]2CC[C@@]1(C)C2(C)C`, the Potency result was “inactive”. Take `CC(=O)O[C@H]1CC[C@@]2(C)C(=CC[C@@H]3[C@@H]2CC[C@]2(C)C(C(C)=O)=CC[C@@H]32)C1`: the Potency entry was “inactive”. With `CCNc1ccccc1`, the Potency entry is “inactive”. In the case of `CC(=O)c1cc(C)oc1C`, the Potency result is “inactive”. As to `CCN(CC)CCCC(C)Nc1ccnc2cc(Cl)ccc12` (stereo not given), the viability change, negative = cytotoxic is 4.94% [at 8.39 µM] and -2.8% [at 18.9 µM].

In the case of `CN1CCC[C@@H]1Cc1c[nH]c2ccc(CCS(=O)(=O)c3ccccc3)cc12`, the Potency entry was “inactive”.

Regarding `CC(C)c1cc2c(cc1S(=O)(=O)O)[C@@]1(C)CCC[C@@](C)(C(=O)O)[C@@H]1CC2`, the Potency entry is “inactive”. Regarding `OCCN(CCO)c1ccccc1`, the Potency result was “inactive”. With `CC(C)(O)C(=O)c1ccc(OCCO)cc1`, the Potency result was “inactive”.

Consider `Cc1ccc(C=O)s1`, for which the Potency result was “inactive”. Same read-out and setting: then `CC(C)C(C)C`, with “inactive”; and `CC1CCC(C(C)(C)S)C(=O)C1` (stereo not given), with “inactive”. Take `O=C(O)CN(CCN(CC(=O)O)CC(=O)O)CCN(CC(=O)O)CC(=O)O`: the viability change, negative = cytotoxic was 8.32% [at 18.9 µM].

With `C[C@]1(Cn2ccnn2)[C@H](C(=O)O)N2C(=O)C[C@H]2S1(=O)=O`, the Potency result is “inactive”. In the case of `c1cc(CN2CCCCC2)cc(OCCCNc2nc3ccccc3s2)c1`, the Potency entry is “inactive”. As to `CCC1OCC(COc2ccc(Oc3ccccc3)cc2)O1` (stereo not given), the Potency result was “inactive”. The same measure, in the same setting: under `C[C@]12C=CC(=O)C=C1CC[C@@H]1[C@@H]2C(=O)C[C@@]2(C)[C@H]1CC[C@]2(O)C(=O)CO` stands “inactive”; under `Cc1cc(O)ccc1N`, “inactive”. `CCCC(O)C(CC)CO` (stereo not given): the Potency result was “inactive”. Same read-out and setting: then `COc1cc(C(=O)NCCCCCC(=O)O)cc(OC)c1OC`, with “inactive”.
